# Screening data (PubChem)
# TGFb SMAD3 inh – blocks TGF-b signaling; HepG2 CAGA-GFP TGF-b/SMAD3 reporter, GFP fluorescence, 18 h; TGF-beta stimulated, 500 pg/mL final; Potency, µM (series often up to 46.1 µM), for the others: at the highest dose activity, negative = inhibition, hits mostly inhibitors; actives 1.2% (n = 410,000); AID 588855; note: % is set by controls: 0 for no effect and ±100 for the full control effect; nearly all actives have a fitted effect of over 65% in size
#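 Inhibition was scored as loss of TGF-beta-induced (500 pg/mL final, 18 hours, 37 degrees C) GFP in HEPG2 cells carrying a CAGA-GFP reporter, in DMEM with 1% FBS. Well GFP was summed per cell; Activity was normalised to unstimulated and stimulated DMSO wells, then concentration-response fitting.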
# ATXN2 expr inh – inhibitors of ATXN2 expression | HEK-293 ATXN2-luciferase reporter, luminescence, 24 h | AID 1745845 | Potency, µM (titrated, usually from 57 µM), inactives show top-dose activity change, negative = inhibition, most hits filed as inhibitors | actives 0.72% (n = 360,000); note: % is set by controls: 0 for no effect and ±100 for the full control effect; nearly all actives have a fitted effect of over 55% in size
#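 qHTS (up to 57 uM final) was run with 24 h compound exposure of reporter cells at 37 °C. Each well was multiplexed: SteadyGlo luminescence measured ATXN2-luciferase expression after a fluorogenic Gly-Phe-AFC viability readout (25 uM final).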
# HepG2 viability – HepG2 cytotoxicity, counter-screen for TGF-b inhibitors; HepG2 CAGA-GFP viability, ATP luminescence, 18 h; Potency, µM (series often up to 46.1 µM), for the others: at the highest dose activity change, negative = cytotoxicity, actives largely listed as cytotoxic; actives 0.76% (n = 410,000)
#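 HepG2 CAGA-GFP cells (1000/well, DMEM with 1% FBS) received compound, then TGF-beta at 500 pg/mL final, and were incubated 18 hours at 37 degrees C. Viability was read by CellTiter-Glo luminescence. Media-only wells were set as complete cell-killing and DMSO as no toxicity.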
# DT40 TDP1 no CPT – qHTS for Inhibitors of human tyrosyl-DNA phosphodiesterase 1 (TDP1): qHTS in cells in absence of CPT. DT40 Tdp1-/- hTDP1 cells, no CPT, ATP luminescence, 48 h. Potency, µM (doses to about 46.2 µM), for the others: top-dose activity change, negative = growth inhibition, most hits filed as inhibitors. actives 15% (n = 420,000). AID 686978, 2013; note: % is set by controls: 0 for no effect and ±100 for the full control effect; nearly all actives have a fitted effect of over 55% in size
#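 Readout: luminescence from CellTiter-Glo after 30 min in the dark at RT. Cells: DT40 Tdp1-/- with stable hTDP1, 400/well. Exposure: compounds alone, ≥48 hr, 37 °C.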
# TDP1 cell CPT – DT40-hTDP1 cell growth loss with CPT | actives 12% (n = 420,000) | AID 686979 | Potency, µM (titrated, usually from 46.2 µM), for inactives: top-dose activity change, negative = growth inhibition, usual class: inhibitors | chicken DT40 Tdp1-/-;hTDP1 cells + 20 nM CPT, ATP luminescence, 48 h; note: % is set by controls: 0 for no effect and ±100 for the full control effect; nearly all actives have a fitted effect of over 55% in size
#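 Chicken DT40 Tdp1-/- cells complemented with human TDP1, 400 cells/well, exposed to compounds plus 20 nM camptothecin for at least 48 h at 37 C; viability read as ATP content by CellTiter-Glo luminescence.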
# ATXN viability – cell viability loss in ATXN counter-screen. actives 0.49% (n = 400,000). AID 651635. S2 cells (HEK-293 line with an ATXN2-luciferase reporter) viability, CellTiter-Fluor protease fluorescence, 24 h. Potency, µM (top dose mostly 56.7 µM), most hits filed as cytotoxic; note: nearly all actives have a fitted effect of over 40% in size
# * marks the source's active call; other numbers are inactive results; i = inactive; ? = inconclusive; nt = not tested or not shown; [ ] = remark or other dose. A selection: hits, their analogues and other compounds. The true share with any hit is near 17%. Calls come from the whole dose curve; as a rule, active = well fitted curve in the direction sought with a large enough effect; inconclusive = small, poorly fitted or top-dose-only effect, or another doubt; inactive = no such curve, though single readings can be large; an effect the other way counts as inactive or inconclusive. Potency is the fitted concentration of half-maximal effect.
SMILES,TGFb SMAD3 inh,ATXN2 expr inh,HepG2 viability,DT40 TDP1 no CPT,TDP1 cell CPT,ATXN viability
CC(C)Nc1nc(Nc2ccc(C(N)=O)cc2)c2sccc2n1,-10.3%,8.9%,8.8%,?,25.9µM*,i
Nc1nc(C(=O)N2CCOCC2)nn1S(=O)(=O)c1ccc(Cl)cc1,-6.9%,2.0%,-23.4%,?,?,i
C1=Nc2c(NCc3ccccc3)ncnc2Oc2ccccc21,-8.1%,96.3%,-36.3%,1.03µM*,3.66µM*,i
CCN(CC)C(=O)Cn1cnc2sc(C(=O)Nc3cc(OC)c(OC)c(OC)c3)c(C)c2c1=O,-5.2%,5.3%,-26.2%,11.6µM*,?,i
Cc1ccc(Oc2c(C(F)(F)F)oc3c(CN4CCCCC4C)c(O)ccc3c2=O)cc1 (stereo not given),?,10.1%,-36.4%,25.9µM*,?,i
CCCN(CCC)C(=O)c1ccc2nc(-c3ccc(OC)c(OC)c3)c(-c3ccc(OC)c(OC)c3)nc2c1,?,nt,-47.6%,?,?,i
Cc1ccc2cc(CN(CC3CCCO3)S(=O)(=O)c3ccccc3)c3nnnn3c2c1 (stereo not given),?,6.6%,-89.9%,-28.7%,29.1µM*,i
COc1cc(OC)c2nc(-c3cc4c(c(OC)c3)OCCN(C(=O)CC3NC(=O)c5ccccc53)C4)cc(C)c2c1 (stereo not given),nt,nt,nt,23.1µM*,?,i
COC(=O)c1cc(S(=O)(=O)NCc2ccccc2OC)cn1C,-5.2%,nt,-2.2%,8.2µM*,?,i
Cc1c(C)n(Cc2ccccc2)c2ccc(C(=O)NC(C)c3ccccc3)cc12 (stereo not given),0.0%,nt,-57.7%,16.4µM*,16.4µM*,nt
O=C(COC(=O)c1ccc(F)c(S(=O)(=O)N2CCOCC2)c1)NCc1ccccc1,?,-3.2%,-1.9%,8.0%,10.1%,i
CCc1cc2c(COC(=O)c3c(C)noc3C)cc(=O)oc2cc1O,-16.4%,nt,-14.8%,10.3µM*,?,i
COCc1c(C(=O)NC2CCOC(C)(C)C2)cnn1-c1nccc(-c2cccs2)n1 (stereo not given),nt,nt,nt,-15.2%,9.8%[9.04 µM],i
Cc1nc2n[nH]c(N)c2nc1C,-5.8%,nt,-3.8%,0.7%,4.9%,i
Cc1ccsc1C(=O)N(Cc1cc2cc3c(cc2nc1N1CCOCC1)CCC3)CC1CCCO1 (stereo not given),nt,nt,nt,-2.9%,-9.9%[9.04 µM],i
Cn1c(=O)c2c(-c3ccccc3Cl)n(-c3cc(Cl)ccc3O)cc2n(C)c1=O,?,nt,-33.2%,?,20.6µM*,nt
Cc1cccc(NC(=O)CCCn2cc([N+](=O)[O-])cn2)n1,-5.7%,2.8%,-2.1%,2.8%,-17.9%,i
CC(C)N(Cc1nc(-c2ccc(Cl)cc2)no1)C(=O)/C=C/c1ccccc1,?,-6.5%,2.3%,?,?,i
CCOc1ccc(NS(=O)(=O)c2c(C)nc3sc(C)c(C)n3c2=O)cc1,-32.1%,nt,-2.4%,?,18.4µM*,nt
COc1ccc(C(=O)N2CCN(c3c(C)cccc3C)CC2)cc1OC,-18.7%,-21.6%,-24.7%,?,23.1µM*,i
COc1ccc(C(=O)Nc2ccc(C(=O)O)cc2NC(=O)c2ccc(OC)cc2)cc1,7.0%,nt,-6.7%,-5.3%,-2.5%,i
O=C(NCCCN1CCCC1)c1cc2c(Cl)nc3ccccc3c2s1,-15.6%,?,-23.8%,11.6µM*,14.6µM*,?
O=C(Cc1ccccc1)NCCc1csc2nc(-c3ccc(Cl)cc3)nn12,-20.7%,-0.8%,-18.8%,9.2µM*,11.6µM*,?
CC(C)c1onc(-c2c(Cl)cccc2Cl)c1COc1ccc(C=Cc2cccc(C(=O)O)c2)c(Cl)c1,nt,44.5%,nt,nt,nt,nt
COCCCN1C(=O)C(=O)/C(=C(/O)c2ccc(S(=O)(=O)N3CCOCC3)cc2)C1c1ccc(OC)cc1 (stereo not given),1.8%,2.5%,0.5%,-3.1%,2.0%,i
SMILES,TGFb SMAD3 inh,ATXN2 expr inh,HepG2 viability,DT40 TDP1 no CPT,TDP1 cell CPT,ATXN viability
CC(=O)Nc1cccc(NC(=O)Nc2cccc(F)c2)c1,?,nt,-3.1%,?,-14.1%,i
COCCCNc1ccn2nc(-c3ccc(OCc4ccccc4)cc3)cc2n1,-0.5%,-8.5%,-48.6%,?,16.4µM*,?
COc1ccccc1NC(=O)c1ccccc1NC(=O)c1cccs1,7.7%,-7.7%,-9.0%,?,23.1µM*,i
Cc1ccc(S(=O)(=O)c2c(C)cc(C)nc2N2CCOCC2)cc1,-4.3%,-2.5%,-4.6%,-16.1%,6.3%,i
COc1cccc(/C=N/NC(=O)Cn2cnc3c2c(=O)n(C)c(=O)n3C)c1,4.8%,-0.4%,2.4%,?,29.1µM*,i
CCOc1ccc(CN(C)CC(=O)Nc2ccc3c(c2)CCC3)cc1OC,-1.9%,-19.8%,-6.1%,16.4µM*,?,?
Cc1ccc(-c2cc(C(F)(F)F)n3nc(C(=O)Nc4ccc(Cl)cc4Cl)cc3n2)cc1,4.8%,7.1%,7.4%,-0.8%,-2.3%,i
Cc1ccc(NC(=O)CCC(=O)NNC(=O)Nc2cccc(Cl)c2)c(C)c1,-1.2%,-1.5%,-14.4%,2.0%,4.2%,?
COc1ccc(-c2nc3ccc(N4CCCC4)cc3c(=O)[nH]2)cc1OC,17.3%,-14.6%,2.5%,20.6µM*,13µM*,i
CCOc1ccc(NC(=S)N2CCC(N(C)CCN3CCOCC3)CC2)cc1,-8.7%,-9.2%,-26.8%,-10.3%,-3.1%,i
FC(F)(F)c1ccc(-c2noc(CN3CCCN(C4CCCCC4)CC3)n2)cc1,?,nt,-34.1%,20.6µM*,20.6µM*,i
CN(C)C(=S)N=c1ssc(=S)n1Cc1cccnc1,3.16µM*,-30.4%,-44.5%,2.59µM*,1.84µM*,i
COc1ccc([C@H]2CC(=O)C=C(c3ccc(O)cc3)C2)cc1OC,-13.0%,4.2%,-4.5%,20.6µM*,?,i
CCOC(=O)N1CCc2c(sc(NCc3ccc(OCC)cc3)c2C(=O)Nc2ccc(OC)cc2OC)C1,?,12.6µM*,1.5%,?,?,i
O=C(NCc1cccc(Br)c1)C1CC(c2cc(C(F)(F)F)cc(C(F)(F)F)c2)=NO1 (stereo not given),1.4%,-10.5%,2.3%,-7.4%,-33.0%,i
